# Integrin act MD = qHTS for Activators of Integrin-Mediated Alleviation for Muscular Dystrophy; alpha7betagal myoblasts, beta-gal FDG fluorescence, 48 h; Potency, µM (highest dose often 38.3 µM), without a hit: top-dose activation, most hits filed as activators; 0.064% of 350,000 active; AID 624291, 2012; active = well fitted activation curve with a large enough effect; inconclusive = small, poorly fitted or top-dose-only effect; inactive = no such curve, though single readings can be large or run the other way;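 also: potency is read from the fitted curve at half-maximal effect; 100% = response of the positive control SU9516; nearly all actives have a fitted effect of over 60% in size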
#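 Alpha7betagal+/- myoblasts (passage 13) were plated 16-24 hr, then exposed to compounds (1:260 dilution of DMSO stock) for 48 hours at 37C. After MPER lysis, β-galactosidase reporter activity was read as FDG fluorescence (ex 480/em 540) after 30 minutes.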
# D3 antag = qHTS of D3 Dopamine Receptor Antagonist: qHTS; 2.5% of 360,000 active; D3R cells, DiscoveRx beta-arrestin luminescence, antagonist mode; hits give low values; max response, negative = inhibition, %; D(3) dopamine receptor (Homo sapiens), P35462; in the data active = max response below about -50%; inconclusive = no clear call, values can overlap the other calls; also: % is scaled to controls: 0 for no effect and ±100 for the full control effect
# Target sequence (P35462 whole entry, looked up): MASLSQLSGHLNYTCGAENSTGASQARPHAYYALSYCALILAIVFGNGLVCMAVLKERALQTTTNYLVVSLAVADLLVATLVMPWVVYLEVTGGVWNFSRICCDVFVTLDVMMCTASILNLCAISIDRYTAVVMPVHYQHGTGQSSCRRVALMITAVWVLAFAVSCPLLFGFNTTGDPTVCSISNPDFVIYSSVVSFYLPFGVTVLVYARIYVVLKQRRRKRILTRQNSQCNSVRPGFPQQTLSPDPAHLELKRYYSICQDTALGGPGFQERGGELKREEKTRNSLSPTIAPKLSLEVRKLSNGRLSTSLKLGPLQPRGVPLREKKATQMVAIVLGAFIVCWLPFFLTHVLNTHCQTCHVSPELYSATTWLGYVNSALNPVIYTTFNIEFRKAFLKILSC
#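 Cells expressing the human receptor were seeded at 1500 cells/well, incubated overnight at 37 degrees C in 5% CO2, then exposed to library compounds with dopamine controls for 90 minutes at 37 degrees C before luminescent detection.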
# D3 ag = qHTS of D3 Dopamine Receptor Agonist: qHTS | D(3) dopamine receptor (Homo sapiens), P35462 | D3R DiscoveRx beta-arrestin cells, luminescence, 90 min | max activation, % | 0.58% of 410,000 active | AID 652048, 2013; in the data active = max activation above about 30%; also: 0% is about no effect
#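 Agonist mode: compounds and dopamine controls were applied to plated cells for 90 min at 37 degrees C after an overnight attachment at 1500 cells/well. Luminescent read-out followed 30 - 60 minutes at room temperature with DiscoveRx detection reagent.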
# Active calls of the source: *; ? = inconclusive; . = no result given; ! = not active in a repeat. Shown are actives, neighbours in structure and some others; about 2.9% of the full set was active somewhere.
SMILES,Integrin act MD,D3 antag,D3 ag
CCOc1cc(CNCc2ccccn2)ccc1OCC(=O)NC1CCCCC1,-3.3%,-88.9*,-23.2
COc1ccc(CC(=O)NNC(=O)CCC(=O)Nc2cc(C)ccc2C)cc1,12.0%,-19.3,-7.7
COc1ccc(C(=O)Cn2c(C)nc([N+](=O)[O-])c2Br)cc1,-29.7%,-55.7*,-24.6
Cc1cc(C)c2c(=O)[nH]c(SCc3ccccc3C)nc2n1,16.8%,-66.2*,-4.5
COc1ccc(C(=O)Nc2cc3c(cc2N2CCCC2)n(C)c(=O)c(=O)n3C)cc1OC,.,.,1.0
COC(=O)c1ccc2c(=O)n(NC(C)=O)c(=S)[nH]c2c1,14.6%,11.0,-14.7
O=C(Nc1ccc(OCc2ccccc2)cc1)Nc1nnc([C@H]2C[C@H](O)[C@@H](CO)O2)s1,.,-52.8*,-14.3
CCN(Cc1ccccc1)C(=O)c1cnn(-c2ccc(F)cc2)c1-n1cccc1,.,.,5.7
COc1ccc(C(=O)Nc2cc3c(cc2N2CCCCC2)n(C)c(=O)n3C)cc1OC,28.9%,24.0,32.4*
O=c1[nH]c2ccccc2c(O)c1O,-23.3%,-2.0,14.4
Cc1cccc(N2CCN(S(=O)(=O)c3nnc(NC(=O)c4ccc(Cl)cc4)s3)CC2)c1,.,.,9.6
O=c1ccn([C@@H]2O[C@H](CNCC3=Cc4cc(O)ccc4OC3)[C@@H](O)[C@H]2O)c(=O)[nH]1,20.9%,46.9,55.1*
Cc1nc(Nc2ccc(Cl)cc2)c2nnn(Cc3ccccc3)c2n1,11.3%,6.0,0.6
COc1ccc(Br)cc1/C=N/NC(=O)C(c1ccncc1)N1CCOCC1 (stereo not given),-13.3%,27.4,0.2
Cc1noc(C)c1CN1C(=O)c2ccccc2C1=O,-4.9%,4.9,9.9
CCc1nnc(NS(=O)(=O)c2ccc(NC(=O)c3ccccc3)cc2)s1,-11.9%,-11.3,-4.5
Cc1nc2c(o1)CCc1ccccc1C2N1CCN(C)CC1 (stereo not given),-10.0%,-54.4*,-13.4
O=C(CSCc1ccccc1)N/N=C/c1ccc(OCC(=O)N2CCCCC2)cc1,-2.2%,1.8,3.0
CCCCN(C=O)c1c(CC)nc2c(OCc3ccccc3C)cccn12,.,-3.0,-2.7
Cc1ccccc1NC(=O)Cc1nc(COC(=O)COc2ccc(C(C)(C)C)cc2)cs1,17.0%,1.1,0.1
Cc1ccc(N=Cc2ccc(O)cc2O)cc1F,-16.0%,-6.3,4.9
COC(=O)[C@]1(C)N[C@H](CN(C)C(=O)Nc2ccc(OC)cc2)[C@@H]2C(=O)N(Cc3ccccc3)C(=O)[C@@H]21,16.5%,18.9,33.9*
O=[N+]([O-])c1cccc(/C=N/N2CCN(Cc3ccccc3)CC2)c1,-15.6%,4.3,-13.7
CC(C)(C)c1cc(C(=O)CCN2CCOCC2)cc(C(C)(C)C)c1O,15.0%,-6.5,-22.0
CN1CCn2c1nc(N1CCCCC1)nc2=O,?,-15.3,-8.6
SMILES,Integrin act MD,D3 antag,D3 ag
NCC/C=C1/c2ccccc2CSc2ccccc21,-68.4%,?,-1.4
CCC(=O)Nc1ccc(CC)cc1-c1nc2ccccc2n(CC(=O)Nc2ccccc2C)c1=O,.,.,-6.3
N#CCSc1nccc(/C=C/c2ccccc2)n1,7.0%,11.0,3.6
O=C(CCCC(=O)NC1CCCCC1)Nc1ccc([N+](=O)[O-])cc1,-56.8%,0.0,-1.9
CC(=O)Nc1ccc(S(=O)(=O)Nc2nc3ccccc3nc2Cl)cc1,6.5%,12.5,-1.4
CC(OC(=O)c1cc(=O)[nH]c2ccccc12)C(=O)NCc1ccccc1 (stereo not given),3.9%,3.1,-6.0
CCc1cccc(C)c1NC(=O)c1ccc(CN2CCc3ccccc3C2)cc1,1.8%,-72.3*,-21.3
c1ccc(CCN(Cc2ccccc2)C2CCN(C3CCCC3)CC2)cc1,-24.4%,-65.2*,-16.7
O=S1(=O)CCOC[C@H](Cc2ccccc2)N1Cc1ccc(F)cc1,10.6%,-3.9,3.7
CCn1c(=O)cc(OCC(=O)NCCCN2CCC(C)CC2)c2ccccc21,-12.3%,?,-49.1
Cc1cc(C)c2c(CN(C)Cc3ccccc3)cc(=O)oc2c1,.,-1.4,0.6
O=[N+]([O-])c1cccc(C=NN2CCCCCC2)c1,2.9%,-3.5,3.9
O=C(NNC(=O)c1ccccc1O)c1ccc(Br)cc1,2.4%,15.2,7.6
N#Cc1c(N2CCOCC2)nsc1-c1ccccc1,-6.2%,-15.5,3.9
Fc1ccc(CN2CCCN(C(=S)Nc3ccc(F)cc3)CC2)cc1,-13.3%,-58.8*,-14.1
O=C(CCNC(=O)c1ccc(Br)cc1)Nc1ccc(S(=O)(=O)Nc2ncccn2)cc1,14.7%,-9.4,-22.0
NC(=O)NNC1=Nc2cccc3cccc1c23,?,3.3,-9.2
CCN(CC)CCCNC(=O)C1c2ccccc2C(=O)N(CCOC)C1c1ccc(F)cc1 (stereo not given),2.7%,4.4,2.8
Cc1cccc2sc(N(CCCN(C)C)C(=O)c3ccc4ncsc4c3)nc12,-51.8%,-7.4,-4.1
Cc1nn(C)c(=S)n1-c1ccc(Cl)cc1,3.1%,-51.9*,0.3
O=C1C(Nc2cccc(O)c2)=C(N2CCCCC2)C(=O)c2ccccc21,-46.4%,?,-14.0
O=C(c1cc2ccccc2oc1=O)N1CCN(Cc2ccc3c(c2)OCO3)CC1,-21.4%,-20.7,11.0
CCOC(=O)C(=C1Nc2ccccc2N1)n1c(-c2cccnc2)nc2ccccc21,.,-64.8*,-12.1
CCOC(=O)Cn1c(-c2cccnc2)nc(-c2ccccc2)c1-c1ccccc1,-32.8%,16.5,9.0
COCCNC(=S)NC1CC2CCCC(C1)N2Cc1cccs1 (stereo not given),5.0%,?,-38.5
SMILES,Integrin act MD,D3 antag,D3 ag
COCCNc1nnc(SCC(=O)N(C)c2c(N)n(Cc3ccccc3)c(=O)[nH]c2=O)s1,0.5%,8.5,4.6
CCOC(=O)CN(C(=O)Cn1nnc(-c2ccc(OC)cc2)n1)C(C(=O)NC1CCCC1)c1ccc(F)cc1 (stereo not given),0.9%,-11.0,-7.4
Cc1ccc(OCC(O)Cn2c(N)nc3c2c(=O)n(C)c(=O)n3C)cc1 (stereo not given),14.5%,2.6,52.8*
O=C(NC(c1ccccc1)c1cnccn1)C1CCN(CCOc2ccc(Cl)cc2Cl)CC1 (stereo not given),.,-84.1*,-13.0
CCOC(=O)C1=C(C)N=c2s/c(=C\c3ccc(O)c([N+](=O)[O-])c3)c(=O)n2C1c1ccccc1OC (stereo not given),20.7%,-16.7,-9.8
CCc1nnc(NS(=O)(=O)c2ccc(NC(=O)c3ccc(Cl)cc3)cc2)s1,15.4%,-16.6,-4.8
Clc1ccc(CNCCCSc2ncccn2)cc1Cl,-27.2%,-67.2*,0.7
O=c1[nH]c(=S)[nH]c2c1C(c1cccc(C(F)(F)F)c1)OC(CCc1ccccc1)C2 (stereo not given),.,-71.3*,-6.1
CCOc1ccc(-c2cc3cc(OC)c(OC)cc3c(C)n2)cc1,26.7%,-1.9,-5.6
CC(=O)c1ccc(OCCCN2CCCCC2)cc1,14.6%,-71.8*,-4.7

# Assay outcomes as filed in PubChem BioAssay.
